From PubChem BioAssay (NCATS) come the findings set out here.

Unmarked numbers belong to inactive results. Inconclusive results are not listed. Activity calls are given as the source filed them. Unless noted, calls come from the whole dose curve; as a rule, active = well fitted inhibition curve with a large enough effect; inconclusive = small, poorly fitted or top-dose-only effect; inactive = no such curve, though single readings can be large or run the other way.

Experiment [1] concerns the target Cytochrome P450 1A2 (Homo sapiens) (UniProt P05177). Nature of the experiment: p450-cyp1a2 (AID 410; calls by dose curve; note: potency is the fitted concentration of half-maximal effect). An outline of the steps:
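Read-out is luminescence from luciferin produced by CYP1A2 demethylation of Luciferin-ME (100uM, at Km). Detection reagent stopped the 60 min NADPH-dependent reaction; signals were normalized to 57 uM furafylline.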

In experiment [2] the target is Glucocorticoid receptor (Homo sapiens) (UniProt P04150). Description: GR-EFC Redistribution (AID 451; calls by dose curve; note: potency is the fitted concentration of half-maximal effect). To be noted: CHO-K1 GR-EFC translocation, beta-gal luminescence, 2 h. The essentials: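 CHO-K1 cells stably expressing nuclear-localized β-gal enzyme acceptor and GR fused C-terminally to the enzyme donor fragment; ligand-driven nuclear translocation restores β-gal by complementation. Compounds titrated up to 46 uM final, 2 h at 37 °C; luminescence read.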

The target in experiment [3] is Mitogen-activated protein kinase 10 (Mus musculus) (UniProt Q61831). Description: JNK3 AlphaScreen Assay (AID 530; active = well fitted curve in either direction with a large enough effect, not every such curve was filed as active;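 note: kinase came from lysate of stimulated human HepG2 cells; signal reports phosphorylation of biotinylated GST-cJun 1-79 at Ser73 with 10 µM ATP; series mostly up to about 57 µM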). An outline of the steps: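 Biotinylated GST-cJun(1-79) served as substrate for JNK3 in HepG2 lysates stimulated with IL-1beta and TNF-alpha. ATP was 10 uM final, pH 7.6. Ser73 phosphorylation was quantified by AlphaScreen (680 nm excitation).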
Experiment [4] concerns the target 3',5'-cyclic-AMP phosphodiesterase 4B (Homo sapiens) (UniProt Q07343). Nature of the experiment: qHTS Assay for Inhibitors of PDE-IV (AID 607; active = well fitted activation curve with a large enough effect in the main read-out, with a control signal flat, not every such curve was filed as active). An outline of the steps:
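Cell-based read-out of cAMP via a modified cyclic nucleotide-gated channel and membrane potential dye (535/590 nm) in HEK293 cells expressing PDE4 endogenously. Compounds tested up to 22.9 uM final; 100 uM RO 20-1724 reference.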

Experiment [5] concerns the target Cytochrome P450 2D6 (Homo sapiens) (UniProt P10635). Nature of the experiment: qHTS Assay for Inhibitors and Substrates of Cytochrome P450 2D6 (AID 891).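 Note: luciferin methyl ether substrate demethylated by CYP2D6 with NADPH regeneration; nearly all actives have a fitted effect of over 60% in size.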 The essentials: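 Luminescent read-out of luciferin formed by 5 nM human CYP2D6 demethylating 30 uM Luciferin-ME EGE (Km level) over 60 min at room temperature after NADPH regeneration addition. Data normalized to full inhibition by 1.43 uM quinidine.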

Experiment [6] has as its target Cytochrome P450 2C19 (Homo sapiens) (UniProt P33261). Description: qHTS Assay for Inhibitors and Substrates of Cytochrome P450 2C19 (AID 899). Note: nearly all actives have a fitted effect of over 60% in size. The essentials:
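NADPH-dependent conversion of Luciferin-H EGE (10uM, at KM) by 5nM enzyme in 50mM KPO4, 60 min at 37C following 10 min compound preincubation. Stopped with luciferin detection buffer; luminescence read after 20 min.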

Experiment [7] addresses Cytochrome P450 2C9 (Homo sapiens) (UniProt P11712). Description: qHTS Assay for Inhibitors and Substrates of Cytochrome P450 2C9 (AID 883). Note: nearly all actives have a fitted effect of over 60% in size. An outline of the steps:
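A luminogenic readout tracked human CYP2C9 (10nM) converting deoxyluciferin (100uM, at KM) in 25mM KPO4 during 60 min at 37C with regenerated NADPH. Values normalized to 57uM sulphaphenazole as complete inhibition.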

Sequence of Cytochrome P450 2C19 (Homo sapiens) (P33261 whole entry, looked up): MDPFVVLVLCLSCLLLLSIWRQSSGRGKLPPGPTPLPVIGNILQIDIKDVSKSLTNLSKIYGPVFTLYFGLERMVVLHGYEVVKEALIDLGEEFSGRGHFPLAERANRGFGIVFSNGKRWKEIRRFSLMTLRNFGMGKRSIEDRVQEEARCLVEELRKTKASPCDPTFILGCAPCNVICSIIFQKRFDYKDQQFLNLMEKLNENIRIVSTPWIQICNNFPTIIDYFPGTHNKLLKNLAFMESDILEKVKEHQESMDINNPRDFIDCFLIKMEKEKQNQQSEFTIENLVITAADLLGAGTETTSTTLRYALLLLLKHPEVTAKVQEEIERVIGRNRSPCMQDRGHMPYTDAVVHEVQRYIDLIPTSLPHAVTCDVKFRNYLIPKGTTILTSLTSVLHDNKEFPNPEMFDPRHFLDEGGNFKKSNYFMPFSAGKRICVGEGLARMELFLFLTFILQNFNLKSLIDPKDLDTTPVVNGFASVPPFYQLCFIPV
Sequence of Glucocorticoid receptor (Homo sapiens) (P04150 whole entry, looked up, the tested form may be a part): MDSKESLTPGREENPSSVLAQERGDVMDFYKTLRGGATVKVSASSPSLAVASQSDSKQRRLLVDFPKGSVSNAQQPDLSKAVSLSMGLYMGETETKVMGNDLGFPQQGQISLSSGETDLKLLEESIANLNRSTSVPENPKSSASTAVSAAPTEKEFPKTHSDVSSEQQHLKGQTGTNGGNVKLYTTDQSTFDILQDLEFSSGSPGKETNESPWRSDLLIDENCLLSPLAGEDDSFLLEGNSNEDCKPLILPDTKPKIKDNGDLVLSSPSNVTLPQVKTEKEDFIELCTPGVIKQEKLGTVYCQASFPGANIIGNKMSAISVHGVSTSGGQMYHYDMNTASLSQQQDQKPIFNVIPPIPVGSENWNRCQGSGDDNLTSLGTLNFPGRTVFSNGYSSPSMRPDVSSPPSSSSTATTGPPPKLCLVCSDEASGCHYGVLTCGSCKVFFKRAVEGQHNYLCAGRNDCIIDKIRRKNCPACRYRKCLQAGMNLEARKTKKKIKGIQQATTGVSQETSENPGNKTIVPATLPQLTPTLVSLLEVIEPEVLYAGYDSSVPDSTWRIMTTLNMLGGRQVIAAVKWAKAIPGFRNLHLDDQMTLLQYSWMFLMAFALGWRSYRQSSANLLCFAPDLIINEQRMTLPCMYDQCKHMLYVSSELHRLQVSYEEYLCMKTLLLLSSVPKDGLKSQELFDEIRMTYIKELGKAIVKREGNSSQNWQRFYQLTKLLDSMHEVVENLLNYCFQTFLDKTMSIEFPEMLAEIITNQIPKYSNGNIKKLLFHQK
Sequence of Cytochrome P450 2D6 (Homo sapiens) (P10635 whole entry, looked up): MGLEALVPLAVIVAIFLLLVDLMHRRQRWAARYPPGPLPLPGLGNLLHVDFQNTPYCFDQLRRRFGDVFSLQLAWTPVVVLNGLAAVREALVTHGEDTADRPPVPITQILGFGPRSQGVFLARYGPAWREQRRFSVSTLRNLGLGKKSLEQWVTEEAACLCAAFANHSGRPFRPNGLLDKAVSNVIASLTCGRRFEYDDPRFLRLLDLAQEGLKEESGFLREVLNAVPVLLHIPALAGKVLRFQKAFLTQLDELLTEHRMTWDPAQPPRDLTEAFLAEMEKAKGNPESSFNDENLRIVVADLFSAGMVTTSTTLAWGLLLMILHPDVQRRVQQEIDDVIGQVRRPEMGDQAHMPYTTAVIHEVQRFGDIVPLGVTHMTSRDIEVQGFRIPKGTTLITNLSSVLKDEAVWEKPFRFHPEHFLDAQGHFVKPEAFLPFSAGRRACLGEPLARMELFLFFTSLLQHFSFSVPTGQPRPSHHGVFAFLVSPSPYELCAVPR
Sequence of Cytochrome P450 1A2 (Homo sapiens) (P05177 whole entry, looked up): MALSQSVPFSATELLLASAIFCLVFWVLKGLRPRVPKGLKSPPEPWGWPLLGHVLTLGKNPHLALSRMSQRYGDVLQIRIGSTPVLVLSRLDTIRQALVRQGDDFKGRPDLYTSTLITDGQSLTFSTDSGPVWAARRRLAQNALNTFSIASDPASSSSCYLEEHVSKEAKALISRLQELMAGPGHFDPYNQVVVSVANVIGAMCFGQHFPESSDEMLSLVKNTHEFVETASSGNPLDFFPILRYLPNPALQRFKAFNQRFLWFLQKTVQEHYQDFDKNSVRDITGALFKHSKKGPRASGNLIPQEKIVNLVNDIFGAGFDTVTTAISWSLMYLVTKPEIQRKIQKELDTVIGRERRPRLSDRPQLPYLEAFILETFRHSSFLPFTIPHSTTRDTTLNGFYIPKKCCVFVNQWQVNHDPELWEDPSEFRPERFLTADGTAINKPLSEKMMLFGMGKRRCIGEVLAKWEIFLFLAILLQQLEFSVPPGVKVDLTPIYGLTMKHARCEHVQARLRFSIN
Sequence of 3',5'-cyclic-AMP phosphodiesterase 4B (Homo sapiens) (Q07343 whole entry, looked up): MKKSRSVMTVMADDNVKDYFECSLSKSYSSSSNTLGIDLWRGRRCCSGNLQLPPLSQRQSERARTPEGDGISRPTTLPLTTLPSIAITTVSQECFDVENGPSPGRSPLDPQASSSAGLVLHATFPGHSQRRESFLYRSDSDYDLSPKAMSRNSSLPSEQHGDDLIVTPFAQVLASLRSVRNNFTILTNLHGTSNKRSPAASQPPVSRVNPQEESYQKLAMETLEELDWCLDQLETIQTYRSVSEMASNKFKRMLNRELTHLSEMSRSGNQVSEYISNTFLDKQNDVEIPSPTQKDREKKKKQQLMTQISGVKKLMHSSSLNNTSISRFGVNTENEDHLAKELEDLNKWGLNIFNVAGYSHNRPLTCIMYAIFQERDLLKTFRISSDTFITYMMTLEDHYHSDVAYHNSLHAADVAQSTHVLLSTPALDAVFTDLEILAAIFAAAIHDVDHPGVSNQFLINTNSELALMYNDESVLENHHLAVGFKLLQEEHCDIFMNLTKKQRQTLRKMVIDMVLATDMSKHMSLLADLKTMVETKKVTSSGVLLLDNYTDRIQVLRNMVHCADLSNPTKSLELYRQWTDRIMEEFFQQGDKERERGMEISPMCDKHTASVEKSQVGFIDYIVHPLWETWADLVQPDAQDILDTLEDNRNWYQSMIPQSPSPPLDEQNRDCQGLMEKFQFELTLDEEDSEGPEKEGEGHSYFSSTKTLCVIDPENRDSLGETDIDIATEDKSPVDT
Sequence of Cytochrome P450 2C9 (Homo sapiens) (P11712 whole entry, looked up): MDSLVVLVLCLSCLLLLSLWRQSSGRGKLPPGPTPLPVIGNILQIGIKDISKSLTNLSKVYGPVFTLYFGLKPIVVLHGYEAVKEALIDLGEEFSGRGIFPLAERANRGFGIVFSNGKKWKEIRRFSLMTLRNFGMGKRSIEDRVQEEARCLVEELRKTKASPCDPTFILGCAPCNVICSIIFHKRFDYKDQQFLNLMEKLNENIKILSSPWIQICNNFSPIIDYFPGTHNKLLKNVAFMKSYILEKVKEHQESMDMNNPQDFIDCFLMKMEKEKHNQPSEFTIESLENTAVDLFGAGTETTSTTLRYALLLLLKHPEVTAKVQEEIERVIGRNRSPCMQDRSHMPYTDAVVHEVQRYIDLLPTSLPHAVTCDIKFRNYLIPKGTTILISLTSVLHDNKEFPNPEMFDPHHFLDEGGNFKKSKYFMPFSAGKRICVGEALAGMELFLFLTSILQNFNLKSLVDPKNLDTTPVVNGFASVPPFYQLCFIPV

Take `CC(C)C[C@@H](CC(=O)N[C@H](CC(=O)N[C@@H]1CCNC[C@H]1C(=O)N[C@H](CC(=O)N[C@@H](CCC(=O)O)CC(=O)O)CC(C)C)C(C)C)NC(=O)[C@@H]1CNCC[C@H]1N`: the Potency entry in experiment [1], in experiment [3], in experiment [4], in experiment [5] and in experiment [6] was “inactive” in each case. For the same compound, the Potency in experiment [2] was > 46 µM.

With `CC(C)[C@@H](CC(=O)N[C@@H]1CCNC[C@H]1C(=O)N[C@H](CC(=O)N[C@@H](CCC(=O)O)CC(=O)O)Cc1c[nH]c2ccccc12)NC(=O)C[C@H](Cc1ccccc1)NC(=O)[C@@H]1CCCC[C@H]1N`, the Potency in experiment [1] was 31.6 µM (active); in experiment [2], > 46 µM. Further, the Potency result in experiment [3], in experiment [4], in experiment [7], in experiment [5] and in experiment [6] was “inactive” each time.

As for `NCCC[C@@H](CC(=O)N[C@@H]1CCNC[C@H]1C(=O)N[C@H](CC(=O)N[C@@H](CCC(=O)O)CC(=O)O)Cc1ccccc1)NC(=O)C[C@H](Cc1c[nH]c2ccccc12)NC(=O)[C@@H]1CNCC[C@H]1N`, the Potency entry in experiment [1], in experiment [3], in experiment [4], in experiment [7], in experiment [5] and in experiment [6] was “inactive” throughout. In addition, in experiment [2], the Potency is > 46 µM.

With `CC(C)[C@@H](CC(=O)N[C@@H]1CCCC[C@H]1C(=O)N[C@H](CC(=O)N[C@@H](CCC(=O)O)CC(=O)O)Cc1c[nH]c2ccccc12)NC(=O)C[C@H](Cc1ccccc1)NC(=O)[C@@H]1CNCC[C@H]1N`, the Potency result in experiment [1], in experiment [3], in experiment [4], in experiment [7], in experiment [5] and in experiment [6] was “inactive” throughout. The Potency in experiment [2] is > 46 µM.
